In the supplement of paper PMC10849652:
About 7,900 targets were measured; listed, in parts, are those with a hit and a random draw of the rest. About 0.6% of all pairs of compound and target were hits. Values without a mark were called inactive.

What was measured:
Test in all cases: log2 fold change, soluble protein after heating vs DMSO (PISA); higher = thermal stabilisation; K562 cells, 10 uM, 30 min; active = over 0.2 and 3.5 SD of the protein, either way, in both replicates (recomputed)
erlotinib = compound: C#Cc1cccc(Nc2ncnc3cc(OCCOC)c(OCCOC)cc23)c1 [erlotinib]
Outline: (§1)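 Quantification of soluble protein used TMTpro 16plex LC-MS/MS, with channel sums equalised. Samples were the supernatant after 21,000xg for 90 min of pooled aliquots from K562 cells (2×10^6 cells/mL) treated with 10 μM compound for 30 min, heated for 3 min over 48°C-58°C, and extracted in PBS with 0.5% NP-40 at 4°C. Values, from duplicates, describe thermal stability against control samples on a log2 fold-change scale.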

[1] = compound: C1=CC(=CC=C1C2=NC3=C(N2)C=C(C=C3)C(=O)N)OC4=CC=C(C=C4)Cl
Outline: as §1

[2] = compound: C1=CC2=NC=CN=C2C=C1/C=C/3\C(=O)NC(=O)S3
Outline: as §1

[3] = compound: C1CCN(C1)C(=O)NC2=CC=CC(=C2)NC3=NC=C(C(=N3)NCCC4=CN=CN4)Br
Outline: as §1

[4] = compound: C1CN(CCC1(CC2=CC=C(C=C2)Cl)N)C3=NC=NC4=C3C=CN4
Outline: as §1

ibrutinib = compound: C=CC(=O)N1CCC[C@@H](n2nc(-c3ccc(Oc4ccccc4)cc3)c3c(N)ncnc32)C1 [ibrutinib]
Outline: as §1

[5] = compound: CC(C)C1=C2N=C(C=C(N2N=C1)NCC3=CC=CC=C3)NCCCCCCN
Outline: as §1

[6] = compound: CC1=C(C(CC(=O)N1)C2=CC=C(C=C2)C(F)(F)F)C(=O)NC3=C(C=C4C(=C3)C=NN4)F
Outline: as §1

[7] = compound: CC1=C(C2=C(C=C1)C(=O)C3=CC=CC=C3N2CCCN)C
Outline: as §1

[8] = compound: C/C(=N\NC(=O)C1=CC(=CC=C1)S(=O)(=O)N2CCOCC2)/C3=C(C=CC(=C3)Cl)O
Outline: as §1

[9] = compound: C1=CC2=C(C=CC(=C2)/C=C\3/C(=O)NC(=NCC4=CC=CS4)S3)N=C1
Outline: as §1

[10] = compound: C1=CC=C(C=C1)C2=NC(=C(N2)C3=CC=NC=C3)C4=CC(=C(C=C4)Cl)O
Outline: as §1

[11] = compound: C1=CC=C2C(=C1)C3=NNC4=CC=CC(=C43)C2=O
Outline: as §1

IRAK-1-4 Inhibitor I = compound: C1COCCN1CCN2C3=CC=CC=C3N=C2NC(=O)C4=CC(=CC=C4)[N+](=O)[O-] [IRAK-1-4 Inhibitor I]
Outline: as §1

[12] = compound: CC(=O)c1cnc2ccc(-c3cc(Cl)c(O)c(Cl)c3)nc2c1N[C@H]1CC[C@H](CN(C)C)CC1
Outline: as §1

ralimetinib = compound: CC(C)(C)Cn1c(N)nc2ccc(-c3[nH]c(C(C)(C)C)nc3-c3ccc(F)cc3)nc21 [ralimetinib]
Outline: as §1

[13] = compound: CC(C)C[C@@H](C=O)NC(=O)[C@H](CC(C)C)NC(=O)[C@H](CC(C)C)NC(=O)OCc1ccccc1
Outline: as §1

pinometostat = compound: CC(C)N(C[C@H]1O[C@@H](n2cnc3c(N)ncnc32)[C@H](O)[C@@H]1O)[C@H]1C[C@@H](CCc2nc3cc(C(C)(C)C)ccc3[nH]2)C1 [pinometostat]
Outline: as §1

[14] = compound: C1=CC(=C(C=C1Cl)C2=NC3=NC=CN=C3C(=N2)NC4=CC=NC=C4)F
Outline: as §1

[15] = compound: CC(C)(O)CC(=O)NCCn1ccc2ncnc(Nc3ccc(Oc4cccc(C(F)(F)F)c4)c(Cl)c3)c21
Outline: as §1

Chain of UniProt Q96ET8 (Q96ET8 whole entry, looked up): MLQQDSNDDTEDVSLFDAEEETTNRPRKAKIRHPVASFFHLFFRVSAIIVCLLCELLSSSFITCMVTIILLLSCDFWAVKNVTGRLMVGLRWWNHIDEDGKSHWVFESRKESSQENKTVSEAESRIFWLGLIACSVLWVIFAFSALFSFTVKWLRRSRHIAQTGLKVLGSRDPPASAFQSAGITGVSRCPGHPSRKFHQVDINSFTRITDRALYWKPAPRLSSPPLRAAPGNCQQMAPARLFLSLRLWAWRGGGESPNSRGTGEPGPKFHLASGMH
Chain of UniProt O00124 (O00124 whole entry, looked up): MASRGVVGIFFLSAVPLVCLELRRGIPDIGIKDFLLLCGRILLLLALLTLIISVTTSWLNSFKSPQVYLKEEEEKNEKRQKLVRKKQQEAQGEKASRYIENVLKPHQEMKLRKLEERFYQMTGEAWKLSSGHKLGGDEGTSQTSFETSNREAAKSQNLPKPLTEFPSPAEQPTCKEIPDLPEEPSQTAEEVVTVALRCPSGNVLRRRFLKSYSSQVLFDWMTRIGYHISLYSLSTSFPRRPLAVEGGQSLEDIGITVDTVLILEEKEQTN
Chain of UniProt Q8NE00 (Q8NE00 whole entry, looked up): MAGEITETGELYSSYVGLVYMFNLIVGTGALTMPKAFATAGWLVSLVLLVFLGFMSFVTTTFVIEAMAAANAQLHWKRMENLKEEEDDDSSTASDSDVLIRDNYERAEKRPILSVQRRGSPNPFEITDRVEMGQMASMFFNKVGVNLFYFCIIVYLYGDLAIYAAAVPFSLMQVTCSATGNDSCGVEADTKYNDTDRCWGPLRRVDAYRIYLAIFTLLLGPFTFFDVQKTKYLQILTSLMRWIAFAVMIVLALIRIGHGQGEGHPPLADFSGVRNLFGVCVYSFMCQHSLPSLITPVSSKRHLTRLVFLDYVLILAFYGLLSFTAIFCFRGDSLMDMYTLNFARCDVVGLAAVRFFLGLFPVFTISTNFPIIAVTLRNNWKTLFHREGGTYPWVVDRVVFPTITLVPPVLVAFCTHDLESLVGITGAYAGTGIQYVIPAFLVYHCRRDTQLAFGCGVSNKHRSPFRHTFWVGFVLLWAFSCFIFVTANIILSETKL
Chain of UniProt P36406 (P36406 whole entry, looked up): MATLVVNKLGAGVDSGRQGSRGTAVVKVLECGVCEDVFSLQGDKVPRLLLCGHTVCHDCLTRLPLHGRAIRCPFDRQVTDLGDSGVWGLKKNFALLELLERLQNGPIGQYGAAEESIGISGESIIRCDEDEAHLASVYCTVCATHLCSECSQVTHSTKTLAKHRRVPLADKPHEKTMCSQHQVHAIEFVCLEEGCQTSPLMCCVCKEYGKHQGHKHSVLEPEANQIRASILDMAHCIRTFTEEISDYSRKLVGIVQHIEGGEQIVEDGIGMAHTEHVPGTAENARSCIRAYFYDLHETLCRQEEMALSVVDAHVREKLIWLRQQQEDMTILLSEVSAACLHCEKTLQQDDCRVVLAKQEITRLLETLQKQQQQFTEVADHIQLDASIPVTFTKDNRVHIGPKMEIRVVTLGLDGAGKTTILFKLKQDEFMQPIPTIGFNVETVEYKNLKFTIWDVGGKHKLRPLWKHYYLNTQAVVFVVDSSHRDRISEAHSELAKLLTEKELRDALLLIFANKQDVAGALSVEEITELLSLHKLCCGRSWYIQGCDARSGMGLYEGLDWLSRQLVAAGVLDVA
Chain of UniProt Q6ZVM7 (Q6ZVM7 whole entry, looked up): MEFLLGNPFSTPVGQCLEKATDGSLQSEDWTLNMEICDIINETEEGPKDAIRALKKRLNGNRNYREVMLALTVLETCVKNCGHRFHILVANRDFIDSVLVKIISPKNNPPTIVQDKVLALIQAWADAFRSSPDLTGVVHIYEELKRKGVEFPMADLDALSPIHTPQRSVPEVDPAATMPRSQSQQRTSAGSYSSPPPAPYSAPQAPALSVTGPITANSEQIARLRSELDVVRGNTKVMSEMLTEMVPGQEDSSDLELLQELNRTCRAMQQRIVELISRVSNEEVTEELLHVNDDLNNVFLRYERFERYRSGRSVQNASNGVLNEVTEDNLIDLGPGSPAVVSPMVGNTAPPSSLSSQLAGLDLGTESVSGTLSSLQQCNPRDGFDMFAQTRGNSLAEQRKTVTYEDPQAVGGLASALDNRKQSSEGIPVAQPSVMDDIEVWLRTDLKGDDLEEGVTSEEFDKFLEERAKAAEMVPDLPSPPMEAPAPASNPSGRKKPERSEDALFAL
Chain of UniProt Q96LJ8 (Q96LJ8 whole entry, looked up): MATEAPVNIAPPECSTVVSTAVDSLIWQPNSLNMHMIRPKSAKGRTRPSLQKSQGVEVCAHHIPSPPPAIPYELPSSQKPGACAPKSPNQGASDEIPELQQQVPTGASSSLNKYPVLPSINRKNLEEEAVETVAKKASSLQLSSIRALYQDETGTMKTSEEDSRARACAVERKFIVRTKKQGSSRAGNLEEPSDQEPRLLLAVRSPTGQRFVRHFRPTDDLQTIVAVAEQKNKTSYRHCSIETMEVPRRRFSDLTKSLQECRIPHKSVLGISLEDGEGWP
Chain of UniProt Q9C035 (Q9C035 whole entry, looked up): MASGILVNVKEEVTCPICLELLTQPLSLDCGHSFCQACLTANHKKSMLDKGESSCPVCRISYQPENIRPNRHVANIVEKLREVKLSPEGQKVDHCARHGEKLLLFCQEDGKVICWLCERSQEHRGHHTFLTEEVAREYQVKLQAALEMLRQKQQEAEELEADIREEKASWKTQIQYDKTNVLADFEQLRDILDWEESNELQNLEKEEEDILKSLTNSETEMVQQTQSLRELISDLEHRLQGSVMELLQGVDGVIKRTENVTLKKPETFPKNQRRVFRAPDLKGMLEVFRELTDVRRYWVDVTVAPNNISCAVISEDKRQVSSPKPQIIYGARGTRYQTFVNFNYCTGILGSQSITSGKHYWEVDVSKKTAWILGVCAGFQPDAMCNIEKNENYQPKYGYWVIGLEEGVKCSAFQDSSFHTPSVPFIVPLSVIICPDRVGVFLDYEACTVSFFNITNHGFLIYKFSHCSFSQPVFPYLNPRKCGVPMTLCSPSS
Chain of UniProt P57081 (P57081 whole entry, looked up): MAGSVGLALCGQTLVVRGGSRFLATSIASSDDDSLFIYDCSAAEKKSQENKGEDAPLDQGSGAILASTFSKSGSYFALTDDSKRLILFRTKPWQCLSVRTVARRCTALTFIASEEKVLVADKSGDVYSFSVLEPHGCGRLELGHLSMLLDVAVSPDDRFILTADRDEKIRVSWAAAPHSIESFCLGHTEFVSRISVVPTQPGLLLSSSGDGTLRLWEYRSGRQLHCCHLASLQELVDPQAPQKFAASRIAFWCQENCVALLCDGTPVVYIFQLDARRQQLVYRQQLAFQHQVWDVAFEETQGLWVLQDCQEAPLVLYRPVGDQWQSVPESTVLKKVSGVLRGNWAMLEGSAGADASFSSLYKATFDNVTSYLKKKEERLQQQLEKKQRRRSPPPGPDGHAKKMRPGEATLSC
Chain of UniProt O95857 (O95857 whole entry, looked up): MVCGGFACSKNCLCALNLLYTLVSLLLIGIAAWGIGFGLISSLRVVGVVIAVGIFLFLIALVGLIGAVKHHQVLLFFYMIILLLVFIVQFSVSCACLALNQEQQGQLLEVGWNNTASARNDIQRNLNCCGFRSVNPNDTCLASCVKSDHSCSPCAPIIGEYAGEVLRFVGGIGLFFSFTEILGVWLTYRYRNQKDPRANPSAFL
Chain of UniProt Q86UV5 (Q86UV5 whole entry, looked up): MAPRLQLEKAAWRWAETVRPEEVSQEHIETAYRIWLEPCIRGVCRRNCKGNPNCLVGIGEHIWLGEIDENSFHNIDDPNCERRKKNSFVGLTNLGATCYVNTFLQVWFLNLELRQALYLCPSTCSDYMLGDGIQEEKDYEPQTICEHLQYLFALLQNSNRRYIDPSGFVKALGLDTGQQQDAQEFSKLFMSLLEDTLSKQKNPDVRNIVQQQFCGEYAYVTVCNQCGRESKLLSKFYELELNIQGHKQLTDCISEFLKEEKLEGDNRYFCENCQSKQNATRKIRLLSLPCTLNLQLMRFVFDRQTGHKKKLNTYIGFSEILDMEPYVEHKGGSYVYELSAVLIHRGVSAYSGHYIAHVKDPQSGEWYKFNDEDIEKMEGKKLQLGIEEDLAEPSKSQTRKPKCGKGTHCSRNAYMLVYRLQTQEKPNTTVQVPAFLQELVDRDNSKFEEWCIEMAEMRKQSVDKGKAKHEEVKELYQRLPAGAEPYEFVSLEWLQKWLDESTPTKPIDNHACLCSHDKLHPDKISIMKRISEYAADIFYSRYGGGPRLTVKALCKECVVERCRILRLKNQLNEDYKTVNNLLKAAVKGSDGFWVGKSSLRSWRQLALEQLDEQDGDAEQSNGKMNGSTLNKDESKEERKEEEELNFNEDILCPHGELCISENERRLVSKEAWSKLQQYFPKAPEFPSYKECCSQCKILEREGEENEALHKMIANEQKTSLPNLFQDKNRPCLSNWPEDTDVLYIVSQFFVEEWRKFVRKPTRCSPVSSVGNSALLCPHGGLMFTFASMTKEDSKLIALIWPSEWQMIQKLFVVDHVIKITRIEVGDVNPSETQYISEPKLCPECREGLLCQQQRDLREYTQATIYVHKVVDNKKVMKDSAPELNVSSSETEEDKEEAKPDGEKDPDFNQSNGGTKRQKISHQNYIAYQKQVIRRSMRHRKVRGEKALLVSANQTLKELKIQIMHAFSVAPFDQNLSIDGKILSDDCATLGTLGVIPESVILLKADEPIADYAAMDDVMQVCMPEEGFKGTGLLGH
Chain of UniProt Q629K1 (Q629K1 whole entry, looked up): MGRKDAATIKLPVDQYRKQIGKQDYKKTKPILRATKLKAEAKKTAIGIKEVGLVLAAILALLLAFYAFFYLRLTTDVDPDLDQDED
Chain of UniProt Q9BQB6 (Q9BQB6 whole entry, looked up): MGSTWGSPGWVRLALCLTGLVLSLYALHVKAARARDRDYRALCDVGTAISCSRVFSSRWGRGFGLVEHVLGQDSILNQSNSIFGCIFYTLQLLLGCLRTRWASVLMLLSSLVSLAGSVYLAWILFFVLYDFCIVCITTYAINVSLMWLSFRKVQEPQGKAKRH

Target | log2 fold change (erlotinib) | log2 fold change [1] | log2 fold change [2] | log2 fold change [3] | log2 fold change [4] | log2 fold change (ibrutinib) | log2 fold change [5] | log2 fold change [6] | log2 fold change [7] | log2 fold change [8] | log2 fold change [9] | log2 fold change [10] | log2 fold change [11] | log2 fold change (IRAK-1-4 Inhibitor I) | log2 fold change [12] | log2 fold change (ralimetinib) | log2 fold change [13] | log2 fold change (pinometostat) | log2 fold change [14] | log2 fold change [15]
UBAP2L (UniProt F8W726) | 0.019 | 0.004 | -0.019 | 0 | 0.124 | 0.017 | -0.002 | 0.145 | 0.136 | – | – | – | – | – | – | – | – | – | – | –
TRPT1 isoform 4 (UniProt Q86TN4) | 0.021 | -0.08 | – | – | – | – | -0.054 | – | – | 0.065 | 0.021 | 0.043 | -0.062 | 0.11 | -0.057 | 0.011 | 0.074 | 0.033 | – | –
WARS1 (UniProt G3V339) | – | – | – | – | – | – | – | – | – | – | – | – | – | – | – | – | – | – | -0.023 | 0.044
TOM1L2 (UniProt Q6ZVM7) | -0.048 | 0.013 | – | – | – | – | 0.049 | -0.012 | – | 0.06 | 0.025 | – | -0.026 | -0.049 | -0.031 | – | – | 0.036 | 0.043 | -0.089
WDR4 isoform 3 (UniProt P57081) | – | – | 0.045 | – | – | -0.157 | – | – | – | – | – | – | – | – | – | – | – | – | -0.144 | -0.126
TMEM184C (UniProt Q9NVA4) | – | – | -0.027 | -0.092 | -0.059 | -0.037 | – | 0.081 | -0.005 | 0.04 | -0.05 | -0.047 | -0.009 | 0.105 | 0.042 | -0.033 | 0.042 | -0.021 | -0.055 | 0.088
TMEM104 (UniProt Q8NE00) | 0.08 | 0.026 | – | – | – | – | -0.473 (active) | 0.126 | – | -0.026 | 0.039 | 0.013 | -0.015 | -0.039 | 0.038 | -0.09 | 0.082 | -0.106 | 0.037 | 0.009
WARS1 (UniProt G3V3P2) | – | – | 0.155 | – | – | -0.036 | – | – | – | – | – | – | – | – | – | – | – | – | – | –
TRIM23 (UniProt P36406) | 0.006 | 0.075 | -0.096 | -0.202 | 0.161 | 0.072 | 0.146 | -0.044 | 0.242 | – | – | 0.061 | – | 0.064 | – | -0.034 | -0.019 | -0.024 | – | –
UBXN10 (UniProt Q96LJ8) | -0.036 | 0.048 | -0.068 | -0.101 | 0.128 | 0.054 | -0.017 | 0.026 | 0.085 | – | – | -0.077 | – | 0.027 | – | -0.045 | 0.038 | 0.058 | 0.004 | -0.145
TRIM44 (UniProt Q96DX7) | 0.022 | 0.025 | 0.087 | -0.023 | -0.014 | 0.018 | -0.06 | -0.007 | -0.327 (active) | 0.1 | 0.028 | -0.061 | -0.037 | 0.031 | 0.067 | -0.094 | 0.061 | -0.01 | – | –
TTC26 | – | – | 0.001 | 0.09 | -0.062 | 0.035 | – | – | 0.062 | – | – | -0.005 | – | – | – | 0.204 | -0.211 | – | – | –
TSPAN13 (UniProt O95857) | 0.017 | 0.061 | 0.075 | 0.065 | 0.143 | 0.175 | -0.198 | 0.113 | 0.065 | – | – | -0.02 | – | – | – | -0.149 | 0.018 | – | -0.058 | 0.151
TRIM5 (UniProt Q9C035) | -0.061 | 0.162 | – | -0.077 | -0.01 | – | -0.176 | – | 0.047 | 0.075 | 0.012 | -0.182 | 0.019 | – | 0 | 0.094 | 0.391 | – | 0.111 | -0.045
UBIAD1 (UniProt Q9Y5Z9) | 0.101 | 0.04 | -0.036 | 0 | 0.094 | -0.009 | -0.069 | -0.04 | 0.047 | -0.052 | 0.194 | 0.259 | 0.297 (active) | 0.012 | -0.055 | -0.032 | 0.029 | -0.104 | – | –
TRIQK (UniProt Q629K1) | – | – | 0.046 | -0.003 | 0.097 | 0.007 | – | – | 0.114 | – | – | -0.077 | – | -0.059 | – | -0.011 | -0.004 | 0.104 | -0.023 | -0.054
USP48 (UniProt Q86UV5) | 0.228 | -0.112 | 0.007 | – | – | -0.07 | -0.246 | 0.05 | – | – | – | – | – | – | – | – | – | – | – | –
TMEM8A (UniProt Q9HCN3) | 0.046 | -0.001 | 0.02 | -0.014 | 0.011 | 0.06 | -0.445 (active) | 0.007 | 0.044 | – | – | 0.124 | – | – | – | -0.131 | -0.036 | – | – | –
U2AF1L5 (UniProt P0DN76) | 1.29 (active) | 0.022 | 0.096 | 0.153 | -0.207 | -0.032 | -0.19 | -0.209 | -0.067 | 0.031 | -0.159 | – | -0.005 | 0.042 | -0.389 | – | – | 0.014 | – | –
TUT4 (UniProt Q5TAX3) | 0.077 | 0.005 | -0.011 | -0.015 | -0.129 | -0.029 | -0.219 | 0.158 | 0.104 | – | – | 0.08 | – | 0.078 | – | 0.07 | 0.086 | 0.059 | -0.231 | 0
VKORC1 (UniProt Q9BQB6) | 0.048 | -0.019 | 0.113 | -0.049 | 0.005 | 0.024 | -0.306 | 0.007 | 0.049 | -0.048 | 0.175 | 0.044 | 0.151 | -0.056 | -0.033 | -0.052 | -0.029 | 0.092 | – | –
TVP23C (UniProt Q96ET8) | -0.025 | -0.021 | – | 0.066 | -0.031 | – | 0.011 | – | 0.037 | 0.053 | 0.062 | – | -0.098 | – | 0.021 | – | – | – | – | –
UBXN8 (UniProt O00124) | – | – | -0.41 | 0.167 | -0.019 | 0.077 | – | – | 0.259 | 0.056 | 0.141 | -0.149 | -0.036 | – | 0.039 | 0.211 | -0.227 | – | 0.147 | 0.138
TXNRD1 isoform 7 (UniProt Q16881) | 0.107 | -0.193 | 0.199 | – | – | -0.209 | -0.01 | – | – | – | – | – | – | – | – | – | – | – | 0.1 | -0.069
WARS1 (UniProt G3V277) | 0.183 | -0.076 | 0.036 | 0.141 | -0.008 | -0.064 | -0.009 | 0.091 | 0.087 | -0.032 | 0.25 | – | -0.014 | -0.005 | -0.184 | – | – | 0.114 | – | –
